# Measurements as given in PubChem BioAssay AID485297 (National Center for Advancing Translational Sciences (NCATS), 2010).
# The campaign covered roughly 320,000 compounds. About 9,100 (2.8%) were called active. Another 3% or so got no clear call; they are omitted. Calls follow the shape of the dose curve; as a rule, active = well fitted activation curve with a large enough effect; inconclusive = small, poorly fitted or top-dose-only effect; inactive = no such curve, though single readings can be large or run the other way. Many of the other results were omitted from the sample, so actives are more common in it than they were.
# Assay: qHTS Assay for Rab9 Promoter Activators; also: nearly all actives have a fitted effect of over 60% in size; as to activation, negative = inhibition: % of control where 0% means no effect
# Settings: Huh7 Rab9 promoter-luciferase reporter, luminescence, 24 h; series mostly up to 9.22 µM; activation, negative = inhibition: at the top concentration
# How it was run: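 Huh7 cells stably carrying Rab9 promoter–luciferase reporter, plated 1500 cells/well, compound added after 2 h and incubated 24 h at 37 °C; luciferase luminescence then read after 10 min with detection reagent.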
# Potency is read from the fitted curve at half-maximal effect.
SMILES,"activation, negative = inhibition",Potency
Cc1ccc(-c2noc(CSc3nnc(-c4ccncc4)n3-c3ccc(F)cc3)n2)cc1,-5.23% (inactive),–
N/C(=N\OC(=O)N1c2ccccc2Sc2ccccc21)c1ccc(Br)cc1,-1.25% (inactive),–
O=C(NCCc1ccc(C(F)(F)F)cc1)c1ccc2c(c1)OCO2,0.109% (inactive),–
O=C(COC(=O)CNC(=O)c1ccccc1F)NCC(F)(F)F,-1.45% (inactive),–
Cc1ccc(Nc2nc(N3CCOCC3)nc(N3CCOCC3)n2)cc1Cl,0.834% (inactive),–
Cc1ccc(Nc2nc(-c3ccc(O)cc3O)cs2)nc1,–,1.41 µM (active)
CC(=O)c1ccc2c(c1)OCCOCCOc1ccc(C(C)=O)cc1OCCOCCO2,0.828% (inactive),–
Cc1ccc(F)c(NC(=O)CCc2ccccc2)c1,–,2.82 µM (active)
O=C(Nc1nnc(C2CC2)s1)c1ccccn1,–,0.447 µM (active)
COc1cc(SC)ccc1C(=O)Nc1cc(C)ccn1,–,3.55 µM (active)
Cc1csc(=O)n1CCC(=O)OCC(=O)NNC(=O)c1ccc(Br)cc1,1.83% (inactive),–
CC(OC(=O)CN1C(=O)c2ccccc2C1=O)C(=O)c1ccccc1 (configuration not stated),-0.0549% (inactive),–
CCN(CC)c1ccc(C(=O)N/N=C/c2ccc(N3CCOCC3)cc2)cc1,0.331% (inactive),–
O=C1C=C(c2cc(C(F)(F)F)cc(C(F)(F)F)c2)C[C@@H](c2ccc3c(c2)OCO3)C1,-9.28% (inactive),–
COc1ccc(S(=O)(=O)N2CCOCC2)cc1C(=O)Nc1nc2ccccc2s1,-0.0677% (inactive),–
NC(=O)c1cc2ccccc2o/c1=N/NC(=O)c1cccc(F)c1,12.8% (inactive),–
CCC1(C)NC(=O)N(CC(=O)N2CCN(c3cccc(Cl)c3)CC2)C1=O (configuration not stated),-5.43% (inactive),–
COc1ccc(Cl)cc1NC(=O)CN(C)C(=O)c1ccc2n[nH]nc2c1,-1.33% (inactive),–
CN(C)C(=O)COC(=O)c1cccc(S(=O)(=O)N2CC3(C)CC2CC(C)(C)C3)c1 (configuration not stated),-3.32% (inactive),–
CCOC(=O)c1sc(NC(=O)C2CSC3(C)CCC(=O)N23)nc1C (configuration not stated),-6.76% (inactive),–
COc1cc(OC)cc(-c2nc(=S)n3ccsc3n2)c1,17.6% (inactive),–
O=C(COC(=O)Cc1ccc(Br)cc1)Nc1ccc(N2CCOCC2)cc1,-3.87% (inactive),–
CCc1ccc(NC(=O)Cn2nnc(C(=O)NCc3ccc4c(c3)OCO4)c2N)cc1,-9.68% (inactive),–

SMILES,"activation, negative = inhibition",Potency
Cc1cccc(NC(=O)c2cccnc2Cl)n1,5.83% (inactive),–
COc1cccc(C(=O)Nc2cccnc2)c1OC,-3.29% (inactive),–
O=C(COc1ccc2oc3c(c2c1)CCCC3)Nc1ccccn1,–,1.58 µM (active)
Cc1cc(NS(=O)(=O)c2ccc(NC(=O)c3cccnc3)cc2)nc(C)n1,-0.278% (inactive),–
CCCC(=O)N(CCN1CCOCC1)c1nc2ccc(OCC)cc2s1,6.31% (inactive),–
Cc1cccc(C)c1NC(=O)CNC(=O)c1ccc2c(c1)OCCO2,1.78% (inactive),–
O=C(CNS(=O)(=O)c1ccc2ccccc2c1)Nc1ccc(F)c(F)c1F,-2.94% (inactive),–
C=CCn1c(Oc2ccc(C(=O)OC)cc2)nc2c1c(=O)n(C)c(=O)n2C,-9.97% (inactive),–
CCC(CC)c1nnc(NC(=O)C2=COCCO2)s1,29% (inactive),–
O=C(CN(c1cc(C(F)(F)F)ccc1Cl)S(=O)(=O)c1ccccc1)NCc1cccnc1,0.849% (inactive),–
O=C(/C(=C/c1cccc(Cl)c1)c1nc2ccccc2[nH]1)c1ccccc1,16.2% (inactive),–
COc1ccccc1N1CCN(C(=O)C(=O)N/N=C/c2ccccc2F)CC1,-6.38% (inactive),–
COc1cccc(/C=C/c2ccc3ccccc3n2)c1OC(C)=O,–,0.447 µM (active)
COc1ccccc1-c1nn(Cc2ccccc2)cc1C(=O)N1CCN(c2ncccn2)CC1,0.929% (inactive),–
C=CCC(NC(=O)Cc1ccccc1)C(=O)NCCC (configuration not stated),-2.37% (inactive),–
O=C(Nc1ccc2c(c1)CCC2)c1ccc(Br)s1,–,1.12 µM (active)
Cc1nn2cc(-c3ccc(Cl)cc3)cnc2c1Br,–,1.12 µM (active)
O=C(Nc1ccon1)c1cccc(Cl)c1,-2.87% (inactive),–
O=C(c1cc2ccccc2o1)N1CCN(S(=O)(=O)c2ccc(Cl)s2)CC1,-5.02% (inactive),–
O=S(=O)([N-]c1nc2ccccc2nc1-[n+]1ccc(Cc2ccccc2)cc1)c1ccc(Br)s1,-2.42% (inactive),–
COc1ccc2nc(SCc3ccccc3)nc(C)c2c1,–,1.41 µM (active)
Cc1cc(C(C)(C)C)n2nc(C)c(-c3ccccc3)c2n1,-0.824% (inactive),–
O=C(CCN1C(=O)c2ccncc2C1=O)Nc1ccc2c(c1)OCCO2,2.25% (inactive),–

SMILES,"activation, negative = inhibition",Potency
Cc1ccc(CN2CC(C(=O)N3CCN(S(=O)(=O)c4ccccc4)CC3)CC2=O)cc1 (configuration not stated),-0.553% (inactive),–
CC(C)(C)OC(=O)N[C@H](C(=O)OC(C)(C)C)c1ccc(Br)cc1,-3.11% (inactive),–
CCOc1ccc(OCc2cccc(C(=O)N(CC)CC)c2)cc1,–,0.141 µM (active)
c1ccc2c(c1)CSc1sccc1C2=C1CCNCC1,-7.46% (inactive),–
COc1ccc(CN2C(=O)C(C)S/C2=N/N=C/c2ccco2)cc1 (configuration not stated),–,2.82 µM (active)
O=C(O)CCCCc1nc2ccccc2s1,-6.84% (inactive),–
CC(CCc1ccccc1)NC(=O)c1cnc(Cl)c(Cl)c1 (configuration not stated),-1.69% [at 1.84 µM] (inactive),–
Cc1ccc(/C=C/C(=O)OCC(=O)Nc2cccnc2Cl)cc1,-2.71% (inactive),–
Cc1ccc(NC(=O)Nc2ccc3oc(C)nc3c2)cc1,–,1.58 µM (active)
S=C(NNC(=S)NC1CC2CCC1C2)NC1CC2C=CC1C2 (configuration not stated),-0.185% (inactive),–
CCn1ccnc1CN(C)C(=O)c1ccc2nc(Cc3ccc(OC)cc3)oc2c1,0.954% (inactive),–
CCc1ccccc1NC(=O)CSc1nnc(-c2ccncc2)o1,-3.31% (inactive),–
COc1cc2c(cc1OC)C(=O)NCC(C)(C)O2,0.04% (inactive),–
Cc1ccccc1CC1(CO)CCCN(C(=O)c2cc(-c3ccccc3)no2)C1 (configuration not stated),-4.08% (inactive),–
O=C(O)/C=C/c1ccc2c(c1)OCCO2,0.952% (inactive),–
COc1ccc(C(=O)Nc2nc(-c3ccc(S(=O)(=O)N4CCOCC4)cc3)cs2)cc1,-10.1% (inactive),–
COc1ccc(C(=O)NCC(=O)N/N=C/c2cccnc2)cc1,-4.87% (inactive),–
O=C(Nc1ccccc1N1CCN(c2ccccc2)CC1)c1cccc(F)c1,-3.36% (inactive),–
CC1CCCC(NC(=O)c2cc(-c3ccncc3)nc3ccccc23)C1C (configuration not stated),13.4% (inactive),–
Cc1ccc(S(=O)(=O)N2CCCCC2)cc1NC(=O)c1cccnc1,0.0836% (inactive),–
O=[N+]([O-])c1cccc(C2=NCCS2)c1,1.16% (inactive),–
